Test results reported in PubChem BioAssay (NCATS).
Results filed as inconclusive are left out. Entries that show only a call come without a potency. Calls of active or inactive are those of the source. Calls follow the shape of the dose curve; as a rule, active = well fitted cell-killing curve with a large enough effect; inconclusive = small, poorly fitted or top-dose-only effect, or effect the other way; inactive = flat fitted curve, though single readings scatter.

What follows are compounds tested on CAOV3 (assay: Primary qHTS to identify gynecologic anti-cancer compounds using libraries of approved drugs and bioactive compounds (AID 1345084; also: nearly all actives have a fitted effect of over 55% in size)). Settings: Gynecologic cancer cell panel viability, ATPlite luminescence, 48 h; series mostly up to 57.5 µM.
Outline: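 48 h compound exposure at 37 C, 5% CO2; five-point qHTS. ATPlite luminescence readout of cell ATP.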
Potency is read from the fitted curve at half-maximal effect.

SMILES	Potency	activity change, negative = cytotoxicity
COC(=O)c1ccc(OC(CO)C(O)c2ccc(O)c(OC)c2)c(OC)c1 (stereo not given)	inactive	
COc1ccc2nc(S(=O)(=O)Cc3ncc(C)c(OC)c3C)[nH]c2c1	inactive	
CC(=O)c1cc2c(cc1O)OC(C)(C)C=C2	inactive	
COc1ccc([C@@]2(O)c3c(ccc(CC=C(C)C)c3O)NC(=O)[C@@H]2OC)cc1	inactive	
COC(=O)C1=CO[C@@H](O[C@@H]2O[C@H](CO)[C@@H](O)[C@H](O)[C@H]2O)[C@H]2[C@@H]1C=C[C@@]21C=C([C@H](C)O)C(=O)O1	inactive	
c1ccc(N2CCN(CCc3nn[nH]n3)CC2)cc1	inactive	
Cc1cc2c(c(=O)[nH]1)OC(C(O)CC(C)C)O2 (stereo not given)	inactive	
CC(=O)c1ccc2c(c1)C(O)C(C(C)(C)O)O2 (stereo not given)	inactive	
CC1(C)CC[C@]2(C(=O)O[C@@H]3O[C@H](CO[C@@H]4O[C@H](CO)[C@@H](O)[C@H](O)[C@H]4O[C@@H]4O[C@H](CO)[C@@H](O)[C@H](O)[C@H]4O)[C@@H](O)[C@H](O[C@@H]4O[C@H](CO)[C@@H](O)[C@H](O)[C@H]4O)[C@H]3O)CC[C@]3(C)C(=CCC4[C@@]5(C)CC[C@@H](O)[C@@](C)(C(=O)O[C@@H]6O[C@H](CO)[C@@H](O)[C@H](O)[C@H]6O)C5CC[C@]43C)[C@@H]2C1 (stereo not given in full)		2.18% [at 6.55 µM] (inactive)
CC1=C(C)C(=O)OC(C(C)C2CCC3C4CC=C5CC(OC6OC(COC7OC(CO)C(O)C(O)C7O)C(O)C(O)C6O)CC(O)C5(C)C4CCC23C)C1 (stereo not given)	inactive	
CC(C)=CCC[C@](C)(O)[C@H]1CC[C@]2(C)[C@@H]1[C@H](O)CC1[C@@]3(C)CC[C@H](O)C(C)(C)C3[C@@H](O[C@@H]3O[C@H](CO)[C@@H](O)[C@H](O)[C@H]3O[C@@H]3OC[C@@H](O)[C@H](O)[C@H]3O)C[C@]12C (stereo not given in full)	inactive	
C[C@@H]1CC[C@@]2(OC1)O[C@H]1C[C@H]3[C@@H]4CC=C5C[C@@H](O)CC[C@]5(C)[C@H]4CC[C@]3(C)[C@H]1[C@@H]2C	inactive	
CC(C)[C@@H](CS(=O)(=O)C(C)C)N1C(=O)[C@@](C)(CC(=O)O)C[C@H](c2cccc(Cl)c2)[C@H]1c1ccc(Cl)cc1	inactive	
CC(C)=CCC[C@](C)(O[C@@H]1O[C@H](CO)[C@@H](O)[C@H](O)[C@H]1O)[C@H]1CC[C@]2(C)[C@@H]1[C@H](O)CC1[C@@]3(C)CC[C@H](O)C(C)(C)C3[C@@H](O[C@@H]3O[C@H](CO)[C@@H](O)[C@H](O)[C@H]3O)C[C@]12C (stereo not given in full)	inactive	
C/C=C(/COC(=O)/C(C)=C/C)C(=O)OC(CC)c1ccc(OC)c(OC)c1 (stereo not given)	inactive	
COc1ccc2cc(C(C)C(=O)Oc3ccc(C(N)=S)cc3)ccc2c1 (stereo not given)	inactive	
C/C=C1\[C@H](O[C@@H]2O[C@H](CO)[C@@H](O)[C@H](O)[C@H]2O)OC=C(C(=O)OC)[C@H]1CC(=O)O	inactive	
C[C@@H]1O[C@@H](O[C@H]2[C@H](OC(=O)[C@]34CCC(C)(C)C[C@H]3C3=CCC5[C@@]6(C)C[C@H](O)[C@H](O[C@@H]7O[C@H](CO)[C@@H](O[C@H]8OC[C@](O)(CO)[C@H]8O)[C@H](O)[C@H]7O)[C@@](C)(CO)C6[C@H](O)C[C@@]5(C)[C@]3(C)C[C@H]4O)OC[C@H](O)[C@@H]2O)[C@H](O)[C@H](O)[C@H]1O[C@@H]1OC[C@@H](O)[C@H](O[C@@H]2OC[C@](O)(CO)[C@H]2O)[C@H]1O (stereo not given in full)		-10.4% [at 6.55 µM] (inactive)
CC(C)C(=O)OC[C@H]1O[C@H](O[C@H]2O[C@H](CO)[C@@H](O)[C@H](O)[C@H]2O)[C@H](O)[C@@H](O)[C@@H]1O	inactive	
O=C(COc1cccc2c(=O)[nH]ccc12)c1ccccc1	inactive	

SMILES	Potency	activity change, negative = cytotoxicity
CC(=O)N1CCN(Cc2ccc([C@H](C)Nc3nccc(N4C(=O)OC[C@@H]4C(C)C)n3)cc2)CC1	inactive	
CCC(Nc1ncnc2nc[nH]c12)c1nc2cccc(F)c2c(=O)n1-c1ccccc1 (stereo not given)	inactive	
CC(C(O)/C=C/C(C)(C)O)C1CCC2(C)C3C(=O)C=C4C(CCC(O)C4(C)C)C3(C)CCC12C (stereo not given)	inactive	
c1ccc(-c2ncc(CN3CCN(c4ncccn4)CC3)[nH]2)cc1	inactive	
CC[C@@H](O)C[C@@H]1C(C)=C[C@@H]2CCCC[C@@H]2[C@@]1(C)C(=O)O	inactive	
O=C(/C=C/c1ccc(O)cc1)OC1[C@H](O)CC(O)(C(=O)O)C[C@H]1O (stereo not given in full)	inactive	
O=[N+]([O-])c1cn2c(n1)OCC(OCc1ccc(OC(F)(F)F)cc1)C2 (stereo not given)	inactive	
C=C1CCC2C(C)(C)CCC[C@]2(C)[C@H]1C/C=C(\CO)C(=O)C(=O)O (stereo not given in full)	inactive	
C=CC[C@]12C[C@@H](OC)C(=O)C(OC)=C1O[C@@H](c1cc(OC)c3c(c1)OCO3)[C@@H]2C	inactive	
COCC1OC(OC(C)(C)C2CCC3(C)C=C(C4CCC5C4(C)CC(O)C4OC(C(C)(C)OC6OC(CO)C(O)C(O)C6NC(C)=O)CCC45C)CCC3O2)C(NC(C)=O)C(O)C1O (stereo not given)		-5.9% [at 11.6 µM] (inactive)
CCCCc1nc2cc(/C=C/C(=O)NO)ccc2n1CCN(CC)CC	8.91 µM (active)	
CN1CCc2nc(C(=O)N[C@@H]3C[C@@H](C(=O)N(C)C)CC[C@@H]3NC(=O)C(=O)Nc3ccc(Cl)cn3)sc2C1	inactive	
C[C@@]1(O)[C@H](O)[C@@H](CO)O[C@H]1n1ccc(N)nc1=O	inactive	
COc1ccc(-c2nc(-c3ccc(-c4cccc(Cl)c4)o3)[nH]c2-c2ccc(OC)cc2)cc1	inactive	
CCOCCn1nc(CC)c2nc(N3CCC(C(=O)O)CC3)nc(Nc3cc(C)ccn3)c21	inactive	
C=CCC1=C[C@]2(OC)[C@H](C)[C@@H](c3ccc(O)c(OC)c3)O[C@]2(OC)CC1=O	inactive	
Cc1ccc(Cc2c(C)nc3nc(SCC(=O)NCCN4CCNCC4)nn3c2C)cc1	inactive	
CC1CC[C@]2(C(=O)O)CC[C@]3(C(=O)O)C(=CCC4[C@@]5(C)CC[C@H](OC6OC(C)C(O)C(OC7OC(CO)C(O)C(O)C7O)C6O)C(C)(C)C5CC[C@]43C)C2C1C (stereo not given in full)	inactive	
C=C1CC[C@@H]2[C@@](C)(CO[C@@H]3O[C@H](CO)C(O)[C@H](O)C3O)[C@H](O)CC[C@@]2(C)[C@@H]1CC/C(C)=C/CO (stereo not given in full)		1.16% [at 11.6 µM] (inactive)
O=C(Nc1ccc(-c2ccncc2)cc1)N[C@H](CO)c1ccccc1	inactive	
